This is an account of results in article PMC7819943, “Rice protein-binding microarrays: a tool to detect cis-acting elements near promoter regions in rice”.

In all, about 35,000 sequences were measured (“fluorescence intensity (a.u.)”: median about 10,000, highest 2% from about 52,000 on). The list comes from a sample in which the highest values are over-represented; it also holds similar and randomly drawn sequences.

In the assay the target is T1, OsWOX13 (Oryza sativa, UniProt Q5QMM3 1-267).
T1 sequence: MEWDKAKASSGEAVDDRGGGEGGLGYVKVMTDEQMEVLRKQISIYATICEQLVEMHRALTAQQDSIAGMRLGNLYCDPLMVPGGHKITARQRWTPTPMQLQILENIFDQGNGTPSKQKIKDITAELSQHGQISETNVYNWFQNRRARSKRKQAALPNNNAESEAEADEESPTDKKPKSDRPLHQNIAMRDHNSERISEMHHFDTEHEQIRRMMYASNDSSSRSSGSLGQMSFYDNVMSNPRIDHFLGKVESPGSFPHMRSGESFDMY
The experiment in a line: protein-binding microarray (RPBM); PBS, 2% BSA, 51.3 ng/ul salmon testes DNA, 50 uM zinc acetate, 200 nM TF, 25 C, 1 h; high values mean tight binding. Conditions: protein: recombinant; tags: N-terminal polyhistidine and DsRed monomer fusion (pET32a); label: CyDye5-dUTP incorporated in the synthesized complementary strand; 3' TTTTT single-stranded linker to array surface; dsDNA, one strand shown. The method in brief:
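The binding signal is fluorescence intensity per feature, in arbitrary units, read on an Axon 4000B scanner. Polyhistidine- and DsRed-tagged transcription factors (N-terminal fusions) from E. coli BL21-CodonPlus were purified on Ni–NTA and applied at 200 nM for 1 h at 25 °C to a double-stranded, BSA-blocked custom Agilent array in buffer with 50 µM zinc acetate.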
As for “AAAAGCAGGTTTACTTACGCCTCATGTTCTCACACTAATTCGGAGTCACCTAGTGCAG”, the binding signal is 24400 fluorescence intensity (a.u.).

In the case of “CGTAAATTTTCAATAAAATTTTAGTGAAATCAGGAATATGCGGAGTCACCTAGTGCAG”, the binding signal is 17500 fluorescence intensity (a.u.).

Regarding “ATATAATAATAGATAGATAGATAGATAGATAGATAGATAGCGGAGTCACCTAGTGCAG”, the binding signal was 49300 fluorescence intensity (a.u.).

Turning to “TATTAATTGATGCGATTTAAATTATCTTTGGTCTTGATGTCGGAGTCACCTAGTGCAG”, the binding signal was 50000 fluorescence intensity (a.u.).

“CCCAATTAATTACAATGGGCCACACGCTCGTGGCCCAACTCGGAGTCACCTAGTGCAG”: the binding signal is 10900 fluorescence intensity (a.u.).

Regarding “CTGTTCACACGGATTGATCATTGATGGATCCATGCTGATGCGGAGTCACCTAGTGCAG”, the binding signal is 9220 fluorescence intensity (a.u.).

Regarding “TTCATTAATCACAGATTCAATTTGCTCCTATATATAATCCCGGAGTCACCTAGTGCAG”, the binding signal is 12700 fluorescence intensity (a.u.).

In the case of “CTTAAAACAAATGATTGTTTACGTTCCGTCAATCATGCCCCGGAGTCACCTAGTGCAG”, the binding signal was 21200 fluorescence intensity (a.u.).

As to “TACTCTGATTTTGTCCATTACCAGCTGCAAATGGACCAGCCGGAGTCACCTAGTGCAG”, the binding signal was 19300 fluorescence intensity (a.u.).

As for “AATTTGAATTTTGTTAAGTTAAATTTGATGAACTGGGGCCCGGAGTCACCTAGTGCAG”, the binding signal was 5490 fluorescence intensity (a.u.).

Consider “TCGAATTTGATCAGTAGCTTAATTATACTTTAGTACTACCCGGAGTCACCTAGTGCAG”, for which the binding signal is 10600 fluorescence intensity (a.u.).

Consider “AGGATTGTTTCTGATGATTTGGGCCCGGAAAGACATAAGGCGGAGTCACCTAGTGCAG”, for which the binding signal is 7510 fluorescence intensity (a.u.).

As to “TATTGATTGGTTCAGATGGAGACATGTGCAACTTCGTGCTCGGAGTCACCTAGTGCAG”, the binding signal was 61700 fluorescence intensity (a.u.).

Regarding “TTGTAAAATTATATTTATTTAAGATGAAGGGAGTACTATCCGGAGTCACCTAGTGCAG”, the binding signal was 4920 fluorescence intensity (a.u.).

On to “CTTAACAACTGAACTGATTGAGACAGTAGATGAAATGGAACGGAGTCACCTAGTGCAG”, for which the binding signal was 21400 fluorescence intensity (a.u.).

With “CGAGCTTTAATCAATTAATCTGGAGTTTAGTGAATATATTCGGAGTCACCTAGTGCAG”, the binding signal is 9200 fluorescence intensity (a.u.).

Regarding “GATAAATTACGATAATACCCCTATACGAATTATTATCTCTCGGAGTCACCTAGTGCAG”, the binding signal is 12900 fluorescence intensity (a.u.).

Regarding “CAATTATCAATCAGTCTGAAATCTTGCATTTGCATTTGCACGGAGTCACCTAGTGCAG”, the binding signal was 22400 fluorescence intensity (a.u.).

As to “ACCCTTTCAATCATCCTCCTCCAGCAGAGCAAGCAGCCAACGGAGTCACCTAGTGCAG”, the binding signal is 11000 fluorescence intensity (a.u.).

For “GATCTAATTTGAAATGTGATAAATTGTTTTCAATAAATGGCGGAGTCACCTAGTGCAG”, the binding signal is 27700 fluorescence intensity (a.u.).

For the sequence “CCTGATTGGTTGTATTGCTTGAAGTAGACTATTGAGATTGCGGAGTCACCTAGTGCAG”, the binding signal is 60200 fluorescence intensity (a.u.).

Consider “CAGGCTGCTTAATTACATATATCTAGATATATATATTATTCGGAGTCACCTAGTGCAG”, for which the binding signal is 3870 fluorescence intensity (a.u.).

On to “CATGGACAACAATCATTGCCTGTTACGCGCAAAGTTCTCGCGGAGTCACCTAGTGCAG”, for which the binding signal is 8490 fluorescence intensity (a.u.).

With “ATTTAAATGAGATGATTGATGGGGCAATTAGTACTCTAGACGGAGTCACCTAGTGCAG”, the binding signal was 38600 fluorescence intensity (a.u.).

For the sequence “ATTACATTGACTAATAGATGATTTAGAGCTAATAGTGGGCCGGAGTCACCTAGTGCAG”, the binding signal was 25200 fluorescence intensity (a.u.).

Regarding “TTTAATTGTTATGAACACGACAATGTAATCGGATCATAGACGGAGTCACCTAGTGCAG”, the binding signal was 10100 fluorescence intensity (a.u.).

For “TCTAATGATGATTGTAAGCCGTACAATTTACTAAAAGATACGGAGTCACCTAGTGCAG”, the binding signal was 15000 fluorescence intensity (a.u.).

With “AAACTTTAATTTATCAACCATAAAAGAAACAATTAGAAGGCGGAGTCACCTAGTGCAG”, the binding signal was 6940 fluorescence intensity (a.u.).

“ATGCTTTGATTGAAATCAAGTACTCTGAAGCTAGTCATTCCGGAGTCACCTAGTGCAG”: the binding signal was 56700 fluorescence intensity (a.u.).

Take “ATTTTAATTTTAATTATTAATACTCCATTAGCATTTAGTTCGGAGTCACCTAGTGCAG”: the binding signal was 18200 fluorescence intensity (a.u.).

Consider “AATAGATTGATTGATTGATTGAATAATATAGATAGATTGACGGAGTCACCTAGTGCAG”, for which the binding signal was 64400 fluorescence intensity (a.u.).

Take “ATCATAATTTGAAATTCAAATTCATACTGTTCAAACAAAGCGGAGTCACCTAGTGCAG”: the binding signal was 17600 fluorescence intensity (a.u.).

“TATTAATTACAGATTGACAAAACACAAGATTTGCCTGTATCGGAGTCACCTAGTGCAG”: the binding signal is 61800 fluorescence intensity (a.u.).

Turning to “GGATAATGATTTGACATTGATTGCGGTCTCGTTATTTTCTCGGAGTCACCTAGTGCAG”, the binding signal is 59500 fluorescence intensity (a.u.).

Take “TTTTCTTTCTTGATTGGGAAGGAAATTGGTGGTTAATCTCCGGAGTCACCTAGTGCAG”: the binding signal is 23700 fluorescence intensity (a.u.).

For the sequence “TGTATTCATCATCTAAATTATTGTTCATAAACCTATAGGCCGGAGTCACCTAGTGCAG”, the binding signal is 3420 fluorescence intensity (a.u.).

For the sequence “TCTAAATGATTGTTATTTTCTTTCCTATTGTAAAGTTCAACGGAGTCACCTAGTGCAG”, the binding signal is 18900 fluorescence intensity (a.u.).

Turning to “GCAAGTGTGATTGATCATTACTTGCTTGGTCTGATGGTTGCGGAGTCACCTAGTGCAG”, the binding signal is 48300 fluorescence intensity (a.u.).

For “ATGATGATGATATACACGCCAAATTGAATTAGAAACTGATCGGAGTCACCTAGTGCAG”, the binding signal is 6800 fluorescence intensity (a.u.).

Turning to “CTGTATATTGATTGATTGGTTATTCGCAAGAAACATGACTCGGAGTCACCTAGTGCAG”, the binding signal was 65100 fluorescence intensity (a.u.).

With “ACTAATTTGGTATTATAACTGTTGCTAATTATTCTATAAACGGAGTCACCTAGTGCAG”, the binding signal was 21700 fluorescence intensity (a.u.).

Regarding “ACGAATCTATTGAGCCTAATTAATTCATAATTAGTCTATGCGGAGTCACCTAGTGCAG”, the binding signal is 14600 fluorescence intensity (a.u.).
